This note sets out measurements from the supplement of paper PMC7866885, “A novel bicyclic 2,4-diaminopyrimidine inhibitor of Streptococcus suis dihydrofolate reductase” (PeerJ, 2021).

Molecules are shown by their SMILES. ± gives the standard deviation.

The subject of experiment [1] is Streptococcus suis HE06. The experiment is described as follows: percent growth relative to DMSO control; higher = less growth inhibition. Particulars: 10 µM; incubation time 18 h. As for the experimental part:
(§1)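 CLSI broth microdilution: 5x10^4 CFU of Streptococcus suis (strain P1/7 or HE06) incubated with 10 µM Pathogen Box compound in cation-adjusted Mueller Hinton broth, 37 °C, 5% CO2, 18 h. Growth read as OD600 and expressed as percent of the DMSO-treated control (100%); mean ± SD of three independent experiments.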

The subject of experiment [2] is Streptococcus suis P1/7. Described as above. The settings on record: 10 µM; incubation time 18 h. As for the experimental part: as §1

In the case of `COc1ccc(-c2nnc3ccc(-c4cccc(C(C)C)c4)cn23)cc1OC`, the percent growth is 97.1 ± 15% in experiment [1] and 68 ± 20% in experiment [2].

As for `CS(=O)(=O)c1ccc(C(=O)N(CC2CCCO2)c2nc3ccccc3s2)cc1[N+](=O)[O-]` (stereo not drawn), the percent growth in experiment [1] was determined as 91.7 ± 7.5%; in experiment [2] it was 108 ± 18%.

For `CC(C)N=c1cc2n(-c3ccc(Cl)cc3)c3ccccc3nc-2cc1Nc1ccc(Cl)cc1`, the percent growth in experiment [1] was 29.6 ± 51%; in experiment [2], 48.2 ± 42%.

Consider `Cc1cc(OCC(=O)NCc2ccccc2)c2cc(Br)ccc2n1`, for which the percent growth in experiment [1] stood at 94.8 ± 9.9%; in experiment [2] it was 176 ± 160%.

Consider `Clc1ccc(CCNc2cc(-c3ccccc3)nc3ncnn23)cc1`, for which the percent growth was found to be 79.8 ± 10% in experiment [1] and 81.5 ± 18% in experiment [2].

As to `CCCCOC(=O)Nc1cc2nc(C3CCCCC3)[nH]c2cc1N1CCCC1`, the figures for the percent growth in experiment [1] and in experiment [2] were 29.6 ± 40% and 62.9 ± 63%, respectively.

Take `CC1COC2(CCN(c3nc(=O)c4cc(C(F)(F)F)cc([N+](=O)[O-])c4s3)CC2)O1` (stereo not drawn): the percent growth in experiment [1] was 80.1 ± 1.6%; in experiment [2], 81.2 ± 24%.

Consider `CC(C)(C)c1cc(C(=O)Nc2cccnc2)cc(C(=O)Nc2cccnc2)c1`, for which the results for the percent growth in experiment [1] and in experiment [2] were 80.6 ± 4.4% and 143 ± 90%, respectively.

For `COc1cc(NC(C)CCCN)c2ncccc2c1` (stereo not drawn), the percent growth in experiment [1] is 90.6 ± 4%; in experiment [2] it was 127 ± 60%.

On to `O=C(Nc1ccc(F)c(-c2nc3cc(-c4ccccc4)cnc3[nH]2)c1)N1CCCC1`, for which the percent growth came to 99.7 ± 36% in experiment [1] and 83.7 ± 5.5% in experiment [2].

`c1ccc(C[C@@H]2CN(c3nccc(Oc4ccc(-n5ccnc5)cc4)n3)CCN2)cc1`: the figures for the percent growth in experiment [1] and in experiment [2] were 93.3 ± 12% and 90.5 ± 21%, respectively.

Consider `CC(C)C(C(=O)Nc1ccc(S(=O)(=O)N(C)C)cc1)c1ccc(Cl)cc1` (stereo not drawn), for which the percent growth worked out at 110 ± 24% in experiment [1] and 86 ± 22% in experiment [2].

As to `CC(C)n1ncc2c(C(=O)NCC(c3cccs3)N3CCOCC3)cc(-c3ccccc3)nc21` (stereo not drawn), the values for the percent growth in experiment [1] and in experiment [2] were 89.9 ± 4.6% and 106 ± 36%, respectively.

As for `CC1=Nc2ccc(Cl)cc2C(O)(c2ccc(C)cc2)N1CCN1CCCCC1` (stereo not drawn), the values for the percent growth in experiment [1] and in experiment [2] were 98.9 ± 32% and 91 ± 28%, respectively.
